Among the data in PubChem BioAssay (NCATS) are activity change, negative = inhibition, Potency and outcome values, retold here.

Unmarked numbers belong to inactive results. Inconclusive results are not listed. Active and inactive are the calls of the source. Unless noted, the call rests on the fitted dose curve; in most records, active means well fitted curve in the direction sought with a large enough effect; inconclusive means small, poorly fitted or top-dose-only effect, or another doubt; inactive means no such curve, though single readings can be large; an effect the other way counts as inactive or inconclusive. A value given as a limit tells only on which side of the number the result lay.

Assay [1] in a line: AP1 Signaling Pathway (AID 357; active means well fitted curve in either direction with a large enough effect, not every such curve was filed as active;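 further: ME-180 reporter cells stimulated with EGF at its EC50 level; on the % scale 0 is the no-effect control and ±100 the full control effect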). The following applies: ME-180 AP-1-bla reporter, EGF-induced, beta-lactamase ratio, 5 h; at 17.2 µM (top of the series) unless noted. The method in brief:
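Cells are seeded overnight, exposed to compound titrations and an EC50 level of EGF for 5 hours at 37 °C, then loaded with CCF4 dye for 2.5 hours. Beta-lactamase activity under the AP-1 element is read as a blue/green ratio.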

Assay [2] deals with Glucocorticoid receptor (Homo sapiens) (UniProt P04150). As to the kind of experiment: GR-GFP Redistribution (AID 450;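 active means compounds whose dose series gives a full or clear partial fitted curve of increased nuclear translocation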; further: potency means the concentration at half of the fitted maximal effect). The following applies: U2OS GR-GFP nuclear translocation, laser cytometry, 2 h.
Chain of Glucocorticoid receptor (Homo sapiens) (P04150 whole entry, looked up, the tested form may be a part): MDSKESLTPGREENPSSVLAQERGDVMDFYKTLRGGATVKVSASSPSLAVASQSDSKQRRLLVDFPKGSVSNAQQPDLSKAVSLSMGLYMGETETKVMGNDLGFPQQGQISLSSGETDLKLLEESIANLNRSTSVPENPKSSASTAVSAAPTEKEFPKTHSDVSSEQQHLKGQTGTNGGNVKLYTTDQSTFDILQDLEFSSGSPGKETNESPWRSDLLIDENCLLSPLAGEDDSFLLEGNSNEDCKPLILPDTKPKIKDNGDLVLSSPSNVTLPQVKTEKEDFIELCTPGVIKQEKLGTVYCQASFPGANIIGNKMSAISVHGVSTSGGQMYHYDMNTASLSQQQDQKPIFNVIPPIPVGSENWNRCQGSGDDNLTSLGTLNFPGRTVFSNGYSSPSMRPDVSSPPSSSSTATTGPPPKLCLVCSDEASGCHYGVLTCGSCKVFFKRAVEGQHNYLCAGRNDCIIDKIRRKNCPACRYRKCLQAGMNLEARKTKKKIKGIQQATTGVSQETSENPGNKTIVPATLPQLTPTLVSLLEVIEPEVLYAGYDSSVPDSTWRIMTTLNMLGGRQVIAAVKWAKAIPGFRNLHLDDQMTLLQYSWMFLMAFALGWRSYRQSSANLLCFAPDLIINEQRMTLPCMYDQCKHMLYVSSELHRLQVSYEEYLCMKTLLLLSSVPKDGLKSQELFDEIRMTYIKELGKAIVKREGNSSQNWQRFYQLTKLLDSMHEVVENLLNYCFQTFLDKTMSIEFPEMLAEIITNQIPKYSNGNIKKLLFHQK
Assay [3] deals with Mitogen-activated protein kinase 10 (Mus musculus) (UniProt Q61831). Put plainly: JNK3 AlphaScreen Assay (AID 530; active means well fitted curve in either direction with a large enough effect, not every such curve was filed as active;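 further: kinase came from lysate of stimulated human HepG2 cells; signal reports phosphorylation of biotinylated GST-cJun 1-79 at Ser73 with 10 µM ATP; on the % scale 0 is the no-effect control and ±100 the full control effect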). The procedure, abridged: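 Pre-activated (IL-1β/TNFα) JNK3 in HepG2 lysates phosphorylates biotin-GST-cJun(1-79), 10 uM ATP; anti-phospho-cJun(Ser73) AlphaScreen read at room temperature, pH 7.6 Tris buffer. Compounds pre-incubated 15 min as titrations.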
Background: Bead proximity is the source of the signal in Alpha formats.

The target of assay [4] is 3',5'-cyclic-AMP phosphodiesterase 4B (Homo sapiens) (UniProt Q07343). As to the kind of experiment: qHTS Assay for Inhibitors of PDE-IV (AID 607; active means well fitted activation curve with a large enough effect in the main read-out, with a control signal flat, not every such curve was filed as active; further: % of control where 0% means no effect). The procedure, abridged:
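HEK293 ACTOne cells with CNG channel (1000/well), endogenous PDE4; membrane potential dye, compounds up to 22.9 uM final. Fluorescence Ex 535/Em 590; RO 20-1724 (100 uM final) as reference.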
A general note: qHTS replaces the single test concentration by a dilution series.

Assay [5] deals with Guanine nucleotide-binding protein G(i) subunit alpha-1 (Homo sapiens) (UniProt P63096). As to the kind of experiment: qHTS Assay for Inhibitors of RGS12 GoLoco Motif Activity (Green Fluorophore) (AID 879).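 Further: 0% = labeled peptide with Gαi1 and full inhibition = labeled peptide alone without protein; negative values mean loss of peptide binding seen as reduced polarization.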 The method in brief: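 Fluorescence polarization assay: 50 nM Gαi1 with 10 nM FITC-labeled RGS12 GoLoco peptide in 10 mM Tris pH 7.5, 150 mM NaCl, 0.1 mM GDP, 0.05% NP40, 10 min at room temperature with compound.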

Assay [6] addresses Cytochrome P450 2C9 (Homo sapiens) (UniProt P11712). As to the kind of experiment: qHTS Assay for Inhibitors and Substrates of Cytochrome P450 2C9 (AID 883). Further: on the % scale 0 is the no-effect control and ±100 the full control effect; nearly all actives have a fitted effect of over 60% in size. The procedure, abridged: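 10nM CYP2C9 + 100uM Luciferin-H (=KM), 25mM KPO4; cpd 10 min 37C; NADPH regen, 60 min 37C; stop/detect with P450 Glo-Buffer 20 min; luminescence. Norm. to 57uM sulphaphenazole as full inhibition.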

The target of assay [7] is Cytochrome P450 3A4 (Homo sapiens) (UniProt P08684). As to the kind of experiment: qHTS Assay for Activators of Cytochrome P450 3A4 (AID 885). Further: nearly all actives have a fitted effect of over 65% in size. The method in brief: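 Human CYP3A4 (20 nM) with Luciferin-PPXE at 25 uM (its KM) in 200 mM KPO4; 10 min compound preincubation, then NADPH regeneration and 60 min reaction at RT. Luciferin read by luminescence; normalized to 57 uM ketoconazole full inhibition.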
Chain of Cytochrome P450 3A4 (Homo sapiens) (P08684 whole entry, looked up): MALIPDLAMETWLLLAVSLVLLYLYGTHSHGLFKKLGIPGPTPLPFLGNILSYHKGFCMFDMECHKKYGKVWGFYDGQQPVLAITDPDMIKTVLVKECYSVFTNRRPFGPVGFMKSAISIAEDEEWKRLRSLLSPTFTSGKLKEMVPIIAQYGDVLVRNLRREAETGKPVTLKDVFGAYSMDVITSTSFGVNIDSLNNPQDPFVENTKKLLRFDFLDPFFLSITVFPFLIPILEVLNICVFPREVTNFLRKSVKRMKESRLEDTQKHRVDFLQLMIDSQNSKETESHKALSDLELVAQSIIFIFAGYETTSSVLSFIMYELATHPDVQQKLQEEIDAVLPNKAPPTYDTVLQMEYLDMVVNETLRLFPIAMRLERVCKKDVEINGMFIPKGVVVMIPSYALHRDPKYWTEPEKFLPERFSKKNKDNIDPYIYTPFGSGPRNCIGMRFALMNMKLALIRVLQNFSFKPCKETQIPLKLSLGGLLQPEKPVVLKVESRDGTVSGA

A short description of assay [8]: qHTS Assay for Identification of Small Molecule Agonists for Thrombopoietin (TPO) Signaling Pathway (AID 917). Further: on the % scale 0 is the no-effect control and ±100 the full control effect. The procedure, abridged:
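Murine Ba/F3 cells stably expressing human TPO receptor and a Glycoprotein IIb promoter–luciferase reporter were IL-3-starved overnight, then treated with compounds plus TPO (26 pM final, its EC50) for 24 hrs at 37 C; luminescence was read.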

Assay [9] addresses Muscarinic acetylcholine receptor M1 (Rattus norvegicus) (UniProt P08482). As to the kind of experiment: qHTS Assay for Antagonists of Acetylcholine Muscarinic M1 Receptor: Kinetic Measurement of Intracellular Calcium Response (AID 943). Further: potency means the concentration at half of the fitted maximal effect; nearly all actives have a fitted effect of over 75% in size. The procedure, abridged:
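CHO cells expressing rat M1 receptor, Fluo-4 loaded, preincubated 10 min with compound, then stimulated with EC80 carbachol (100 nM final). Kinetic calcium fluorescence over 4 min; response taken as peak over basal signal.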

For assay [10] the target is unchanged. Put plainly: qHTS Assay for Antagonists of Acetylcholine Muscarinic M1 Receptor: Measurement of IP-One Response (AID 944). Further: potency means the concentration at half of the fitted maximal effect; nearly all actives have a fitted effect of over 75% in size. The procedure, abridged: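 CHO cells stably expressing rat M1, pretreated 10 min with compound, then stimulated 30 min with carbachol at EC80 (200 nM) in LiCl-containing buffer pH 7.4; IP1 accumulation read by HTRF competition (665/620 nm).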

Assay [11] has as its target Pyruvate kinase (Leishmania mexicana) (UniProt Q27686). Put plainly: qHTS Validation Assay for Inhibitors of Leishmania Mexicana Pyruvate Kinase (AID 945).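 Further: 0% = DMSO only neutral control wells.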 The method in brief:
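qHTS eight-point titrations against 0.2 nM LmPYK (E451W) in imidazole buffer pH 7.2 with 0.5 mM PEP, 0.1 mM ADP; 1 h, room temperature. Readout: PKLight luminescence, normalized to neutral DMSO wells.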

The target in assay [12] is Pyruvate kinase PKM (Homo sapiens) (UniProt P14618). As to the kind of experiment: qHTS Assay for Activators of Human Muscle Pyruvate Kinase (AID 954; active means well fitted curve in the direction sought with a large enough effect, not every such curve was filed as active;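 further: 0% = uninhibited enzyme and -100% = no enzyme or full thiadiazolimine inhibition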). The procedure, abridged:
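Purified human PKM2 (0.1 nM) with 0.5 mM PEP (Km) and 0.1 mM ADP in 50 mM imidazole pH 7.2, KCl, MgCl2, 1 h at room temperature; ATP formed read by coupled luciferase luminescence. Normalized to no-enzyme/110 uM thiadiazolimine inhibition; 0.3 nM enzyme column for activation.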

Assay [13] concerns the target Alpha-galactosidase (Coffea arabica) (UniProt Q42656). As to the kind of experiment: Counterscreen for Glucocerebrosidase Inhibitors: qHTS Assay for Coffee Bean alpha-Galactosidase at pH 4.5 (AID 957).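 Further: plate controls were enzyme alone for no effect and no enzyme for full effect.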 The procedure, abridged:
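Coffee bean enzyme (2 nM) with 80 uM 4-methylumbelliferyl alpha-D-galactopyranoside in 50 mM citric acid, 0.005% Tween-20, pH 4.5, 20 min at room temperature; compounds 0.7 nM–77 uM. Stopped at pH 10, fluorescence 365/440 nm; AC50 from Hill fits.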

In assay [14] the target is Alpha-galactosidase A (Homo sapiens) (UniProt P06280). As to the kind of experiment: Counterscreen for Glucocerebrosidase Inhibitors: qHTS Assay for Human alpha-Galactosidase at pH 4.5 (AID 992). Further: 0% is about no effect. The procedure, abridged: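 Human enzyme (2 nM) with 80 uM 4-methylumbelliferyl alpha-D-galactopyranoside in 50 mM citric acid, 0.005% Tween-20, pH 4.5, 20 min at room temperature. Compounds 0.7 nM–77 uM; fluorescence Ex 365/Em 440 after pH 10 stop; AC50 from Hill fits.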
For orientation: A counterscreen serves to expose hits that act by an unwanted route or on another target.

The target in assay [15] is alpha-glucosidase (Oryza sativa, rice) (UniProt Q653V4). As to the kind of experiment: Counterscreen for Glucocerebrosidase Inhibitors: qHTS Assay for Rice alpha-Glucosidase at pH 5.0 (AID 997).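 Further: 0% = full activity with enzyme and -100% = basal without enzyme.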 The procedure, abridged:
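Rice alpha-glucosidase (4 nM final) with 400 uM 4-methylumbelliferyl-alpha-D-glucopyranoside in citrate buffer pH 5.0, 20 min at room temperature, stopped at pH 10; fluorescence 365/440 nm, compounds 0.7 nM–77 uM, AC50 from Hill fits.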

In assay [16] the target is Alpha-galactosidase (Coffea arabica) (UniProt Q42656). As to the kind of experiment: Counterscreen for Glucocerebrosidase Inhibitors: qHTS Assay for Coffee Bean alpha-Galactosidase at pH 5.9 (AID 998).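 Further: plate controls were uninhibited enzyme for no effect and no-enzyme basal signal for full effect.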 The procedure, abridged: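 Green coffee bean enzyme (2 nM) with 4-methylumbelliferyl alpha-D-galactopyranoside (80 uM) in 50 mM citric acid, 0.005% Tween-20, pH 5.9, 20 min at room temperature; compounds 0.7 nM–77 uM. Stopped at pH 10, fluorescence Ex365/Em440; Hill-fit AC50.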
Chain of Alpha-galactosidase (Coffea arabica) (Q42656 whole entry, looked up): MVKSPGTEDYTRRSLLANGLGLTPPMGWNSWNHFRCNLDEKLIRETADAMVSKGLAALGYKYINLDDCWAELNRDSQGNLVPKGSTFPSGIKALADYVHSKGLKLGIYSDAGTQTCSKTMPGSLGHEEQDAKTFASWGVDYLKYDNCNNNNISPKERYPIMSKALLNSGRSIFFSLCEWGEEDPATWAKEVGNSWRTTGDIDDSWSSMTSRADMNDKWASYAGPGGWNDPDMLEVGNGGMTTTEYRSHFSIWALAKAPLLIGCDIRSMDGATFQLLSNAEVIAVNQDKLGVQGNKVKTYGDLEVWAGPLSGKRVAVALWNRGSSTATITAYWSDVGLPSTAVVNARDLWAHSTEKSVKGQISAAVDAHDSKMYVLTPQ

A short description of assay [17]: Stat Signaling Pathway (AID 446; active means well fitted curve in either direction with a large enough effect, not every such curve was filed as active;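 further: ME-180 cervical cancer cells given 40 pM IL-6 alongside compound; SIE-controlled beta-lactamase reporter measured as 460/530 nm FRET emission ratio; on the % scale 0 is the no-effect control and ±100 the full control effect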). The procedure, abridged: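 ME-180 cells carrying a SIE-driven beta-lactamase reporter are stimulated with 40 pM IL-6 for 5 h at 37C in the presence of compound. The 460/530 nm FRET substrate ratio is read after 2.5 h at RT. Data are normalised to 300 pM IL-6 and to 125 nM JAK inhibitor controls.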
Assay [18] addresses Cytochrome P450 1A2 (Homo sapiens) (UniProt P05177). Put plainly: p450-cyp1a2 (AID 410; calls by dose curve;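 further: -100% = full effect of reference inhibitor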). The method in brief: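 20nM CYP1A2 with 100uM Luciferin-ME (at Km) in 100mM KPO4; compound preincubated 10 min, NADPH regeneration added, 60 min at room temperature. Luciferin quantified by luminescence after detection reagent; normalized to 57 uM furafylline.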
The target of assay [19] is Glucocorticoid receptor (Homo sapiens) (UniProt P04150). Put plainly: GR-EFC Redistribution (AID 451; calls by dose curve; further: potency means the concentration at half of the fitted maximal effect). The following applies: CHO-K1 GR-EFC translocation, beta-gal luminescence, 2 h. The procedure, abridged:
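CHO-K1 cells expressing nuclear EA and GR-ED fragments of b-gal; compounds titrated up to 46 uM final, 2 h at 37 C. GR nuclear translocation read as complemented b-gal luminescence after 1 h RT detection.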

The target in assay [20] is Cytochrome P450 2D6 (Homo sapiens) (UniProt P10635). Put plainly: qHTS Assay for Inhibitors and Substrates of Cytochrome P450 2D6 (AID 891). Further: potency means the concentration at half of the fitted maximal effect; nearly all actives have a fitted effect of over 60% in size. The procedure, abridged: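 Human CYP2D6 (5 nM) with 30 uM Luciferin-ME EGE (at Km) in 100 mM KPO4, compound preincubated 10 min, then NADPH regeneration system for 60 min at room temperature. Luciferin read by luminescence; normalized to 1.43 uM quinidine.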

Assay [21] deals with Cytochrome P450 2C19 (Homo sapiens) (UniProt P33261). Put plainly: qHTS Assay for Inhibitors and Substrates of Cytochrome P450 2C19 (AID 899). Further: on the % scale 0 is the no-effect control and ±100 the full control effect; nearly all actives have a fitted effect of over 60% in size. The procedure, abridged: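 Luminescent read-out of luciferin formed from Luciferin-H EGE (10uM, equal to KM). Enzyme 5nM in 50mM KPO4; compound added, 10 min at 37C, then NADPH regenerating system for 60 min at 37C. Full inhibition defined by 57uM ketoconazole.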
Chain of Cytochrome P450 2C19 (Homo sapiens) (P33261 whole entry, looked up): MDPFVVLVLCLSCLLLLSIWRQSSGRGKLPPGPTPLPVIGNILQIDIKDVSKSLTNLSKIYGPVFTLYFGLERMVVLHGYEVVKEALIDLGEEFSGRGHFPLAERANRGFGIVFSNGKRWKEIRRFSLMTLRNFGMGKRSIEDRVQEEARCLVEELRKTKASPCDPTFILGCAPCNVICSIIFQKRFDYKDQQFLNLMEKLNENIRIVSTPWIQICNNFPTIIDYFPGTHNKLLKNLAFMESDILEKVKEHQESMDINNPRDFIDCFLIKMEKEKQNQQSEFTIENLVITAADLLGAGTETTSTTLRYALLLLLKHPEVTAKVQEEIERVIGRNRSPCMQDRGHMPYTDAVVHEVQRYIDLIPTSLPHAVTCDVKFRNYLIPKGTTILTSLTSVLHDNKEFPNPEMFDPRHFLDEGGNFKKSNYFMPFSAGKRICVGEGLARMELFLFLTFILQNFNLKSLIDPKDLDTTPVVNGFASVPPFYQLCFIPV

Assay [22] can be described thus: NFAT Signaling Pathway (AID 444; active means well fitted curve in either direction with a large enough effect, not every such curve was filed as active). The following applies: Jurkat NFAT-bla M1, carbachol, beta-lactamase ratio, 5 h; at 17.2 µM (top of the series) unless noted. The procedure, abridged:
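Jurkat cells with NFAT-driven β-lactamase reporter and co-expressed M1 receptor, stimulated with carbachol (final 1 uM, ~EC50), compound titration, 5 h at 37 °C. CCF4 loaded 1 h at RT; 460/530 nm ratio gave %activity and AC50.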

Assay [23] deals with Cytochrome P450 3A4 (Homo sapiens) (UniProt P08684). As to the kind of experiment: qHTS Assay for Inhibitors and Substrates of Cytochrome P450 3A4 (AID 884). Further: potency means the concentration at half of the fitted maximal effect; nearly all actives have a fitted effect of over 50% in size. The procedure, abridged:
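20 nM human CYP3A4 with 25 uM Luciferin-PPXE (at KM) in 200 mM KPO4, preincubated 10 min with compound; NADPH regeneration started a 60 min RT reaction. Luciferin detected by luminescence, normalized to 57 uM ketoconazole as full inhibition.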

The target of assay [24] is Ubiquitin carboxyl-terminal hydrolase 1 (Homo sapiens) (UniProt O94782). As to the kind of experiment: Inhibitors of USP1/UAF1: Pilot qHTS (AID 504865). Further: potency means the concentration at half of the fitted maximal effect; nearly all actives have a fitted effect of over 35% in size. The procedure, abridged: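 USP1/UAF1 complex (1nM) preincubated with compound 15 min at room temperature, then Ub-Rho substrate (150nM final) added. Fluorescence read kinetically at 480/540 nm, 6 reads every 60 seconds. Buffer: 50mM HEPES pH 7.8, 0.5mM EDTA, 0.1 mg/ml BSA, 1mM TCEP, 0.01% Tween-20.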

Chain of Cytochrome P450 1A2 (Homo sapiens) (P05177 whole entry, looked up): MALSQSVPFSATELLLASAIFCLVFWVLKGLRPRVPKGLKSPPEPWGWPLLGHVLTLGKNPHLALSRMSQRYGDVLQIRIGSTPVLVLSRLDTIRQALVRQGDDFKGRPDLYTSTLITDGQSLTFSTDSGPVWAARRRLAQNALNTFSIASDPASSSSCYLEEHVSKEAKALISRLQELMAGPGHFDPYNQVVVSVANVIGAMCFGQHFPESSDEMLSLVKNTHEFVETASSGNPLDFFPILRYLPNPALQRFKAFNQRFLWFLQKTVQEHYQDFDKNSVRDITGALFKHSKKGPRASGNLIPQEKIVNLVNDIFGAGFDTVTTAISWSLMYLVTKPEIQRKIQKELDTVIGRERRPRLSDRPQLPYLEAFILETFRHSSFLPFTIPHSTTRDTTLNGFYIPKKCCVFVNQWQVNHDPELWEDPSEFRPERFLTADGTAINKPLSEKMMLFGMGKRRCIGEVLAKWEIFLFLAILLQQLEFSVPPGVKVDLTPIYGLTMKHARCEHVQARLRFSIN
Chain of Cytochrome P450 2C9 (Homo sapiens) (P11712 whole entry, looked up): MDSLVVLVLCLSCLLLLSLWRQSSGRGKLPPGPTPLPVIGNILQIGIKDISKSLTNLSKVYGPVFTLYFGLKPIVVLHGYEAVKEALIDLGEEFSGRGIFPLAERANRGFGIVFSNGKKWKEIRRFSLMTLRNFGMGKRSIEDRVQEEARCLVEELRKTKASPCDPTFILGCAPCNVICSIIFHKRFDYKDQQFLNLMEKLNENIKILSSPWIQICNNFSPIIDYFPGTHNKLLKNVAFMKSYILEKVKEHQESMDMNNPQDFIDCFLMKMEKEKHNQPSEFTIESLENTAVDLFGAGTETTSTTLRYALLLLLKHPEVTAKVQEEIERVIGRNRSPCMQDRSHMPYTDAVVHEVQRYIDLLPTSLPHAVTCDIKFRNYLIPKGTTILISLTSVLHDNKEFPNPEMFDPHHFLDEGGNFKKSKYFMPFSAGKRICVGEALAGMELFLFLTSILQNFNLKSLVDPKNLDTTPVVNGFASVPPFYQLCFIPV
Chain of Muscarinic acetylcholine receptor M1 (Rattus norvegicus) (P08482 whole entry, looked up): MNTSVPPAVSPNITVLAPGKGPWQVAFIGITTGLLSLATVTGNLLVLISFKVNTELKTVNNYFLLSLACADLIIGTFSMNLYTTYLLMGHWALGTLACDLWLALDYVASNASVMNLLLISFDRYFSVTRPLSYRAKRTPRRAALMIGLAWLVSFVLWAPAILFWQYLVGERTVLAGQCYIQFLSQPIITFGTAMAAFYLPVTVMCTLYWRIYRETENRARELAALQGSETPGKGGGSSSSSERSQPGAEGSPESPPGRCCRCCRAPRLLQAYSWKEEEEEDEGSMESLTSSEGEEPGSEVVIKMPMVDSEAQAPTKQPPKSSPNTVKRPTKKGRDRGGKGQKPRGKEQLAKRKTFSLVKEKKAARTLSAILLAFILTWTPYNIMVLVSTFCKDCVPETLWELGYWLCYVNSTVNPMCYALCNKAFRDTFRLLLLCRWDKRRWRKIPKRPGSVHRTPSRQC
Chain of 3',5'-cyclic-AMP phosphodiesterase 4B (Homo sapiens) (Q07343 whole entry, looked up): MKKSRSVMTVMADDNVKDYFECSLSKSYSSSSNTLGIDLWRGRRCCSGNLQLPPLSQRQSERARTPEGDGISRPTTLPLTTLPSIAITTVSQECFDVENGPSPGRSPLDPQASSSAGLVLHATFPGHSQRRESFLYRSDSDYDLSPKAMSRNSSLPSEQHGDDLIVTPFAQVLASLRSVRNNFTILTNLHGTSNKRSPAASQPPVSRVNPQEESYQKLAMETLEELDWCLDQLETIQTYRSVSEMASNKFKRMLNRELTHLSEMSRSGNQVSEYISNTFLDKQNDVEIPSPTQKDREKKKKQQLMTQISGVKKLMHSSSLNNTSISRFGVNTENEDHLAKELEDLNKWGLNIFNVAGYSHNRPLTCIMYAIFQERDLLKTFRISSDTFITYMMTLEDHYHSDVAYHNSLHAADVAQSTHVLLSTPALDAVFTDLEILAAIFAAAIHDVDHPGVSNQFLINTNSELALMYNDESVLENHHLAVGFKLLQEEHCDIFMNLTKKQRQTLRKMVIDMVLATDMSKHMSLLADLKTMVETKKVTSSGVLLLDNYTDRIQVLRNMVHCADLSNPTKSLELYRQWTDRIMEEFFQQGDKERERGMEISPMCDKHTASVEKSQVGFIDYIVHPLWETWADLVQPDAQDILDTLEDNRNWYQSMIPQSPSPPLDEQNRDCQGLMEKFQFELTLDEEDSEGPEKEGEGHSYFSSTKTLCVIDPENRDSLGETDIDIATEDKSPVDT
Chain of Pyruvate kinase PKM (Homo sapiens) (P14618 whole entry, looked up): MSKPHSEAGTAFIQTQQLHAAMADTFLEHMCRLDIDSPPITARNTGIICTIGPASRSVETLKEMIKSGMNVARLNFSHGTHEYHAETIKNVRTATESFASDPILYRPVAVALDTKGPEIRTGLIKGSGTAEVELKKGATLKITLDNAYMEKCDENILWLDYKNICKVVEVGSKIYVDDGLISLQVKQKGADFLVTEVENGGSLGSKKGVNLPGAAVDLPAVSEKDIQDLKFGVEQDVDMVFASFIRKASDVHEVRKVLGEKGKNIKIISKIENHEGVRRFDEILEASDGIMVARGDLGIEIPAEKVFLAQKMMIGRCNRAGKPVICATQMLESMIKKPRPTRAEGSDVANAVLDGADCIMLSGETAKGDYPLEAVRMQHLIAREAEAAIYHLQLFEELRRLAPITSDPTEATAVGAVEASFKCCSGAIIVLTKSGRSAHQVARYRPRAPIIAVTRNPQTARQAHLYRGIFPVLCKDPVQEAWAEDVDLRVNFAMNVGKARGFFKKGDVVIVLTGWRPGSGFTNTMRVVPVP

For `CN1[C@@H]2CC[C@H]1CC(O[C@@H](c1ccccc1)c1ccccc1N)C2` (some centres not stated), the activity change, negative = inhibition in assay [1] is 12.1% [at 38 µM]. Further, the Potency is more than 46 µM in assay [2], 0.0141 µM (active) in assay [9] and 0.0071 µM (active) in assay [10]. The outcome in assay [3], in assay [4], in [8], in [12], in assay [13] and in assay [14] was inactive. Moreover, the result in [15] and in assay [16] was inactive. In addition, the Potency entry in assay [5], in assay [6], in assay [7] and in [11] was “inactive” each time.

On to `Cc1c(N=Cc2c(O)n(Cc3ccco3)c(=O)[nH]c2=O)c(=O)n(-c2ccccc2)n1C`, for which, in assay [1], the activity change, negative = inhibition was -3.26%. Further, in assay [17], the outcome was inactive. For the same compound, in assay [2], the Potency is more than 20.6 µM.

For `CC[C@@H]1CN2CC[C@@H]1C[C@H]2[C@@H](O)c1ccnc2ccc(OC)cc12`, the Potency result in [18], in [6] and in assay [21] was “inactive” in each case. The Potency in [2] is more than 46 µM; in assay [19], more than 46 µM; in assay [20], 0.0016 µM (active). Also, the compound was classed as inactive in [3].

Consider `O=c1[nH]c(=O)n(CCc2ccccc2)c(O)c1C=NCCN1CCNCC1`, for which the activity change, negative = inhibition in assay [1] is 17.3%. In assay [17], the outcome was inactive. Besides, the Potency in assay [2] was more than 20.6 µM.

Take `CCCCCC[C@H]1C(=O)O[C@H](C)[C@H](NC(=O)c2cccc(NC=O)c2O)C(=O)O[C@@H](C)[C@H]1OC(=O)CC(C)C`: the Potency result in [18] and in [7] was “inactive” each time. For the same compound, in assay [22], the activity change, negative = inhibition was -34.3%. Also, the Potency in assay [2] was more than 20.6 µM; in assay [23] it was 5.01 µM (active); in assay [24], 28.2 µM (active). The call in [3] and in assay [4] was inactive.
